Measurements as given in PubChem BioAssay (NCATS).
Inconclusive results are not listed. Where a call stands in place of a potency, no number is given. A number with no mark means an inactive call. Calls of active or inactive are those of the source. The call rests on the fitted dose curve; in most records, active means well fitted curve in the direction sought with a large enough effect; inconclusive means small, poorly fitted or top-dose-only effect, or another doubt; inactive means no such curve, though single readings can be large; an effect the other way counts as inactive or inconclusive.

Experiments:
[1] = molecular target: ATP-dependent 6-phosphofructokinase (Trypanosoma brucei brucei) (UniProt O15648); assay: qHTS Assay to Find Inhibitors of T. brucei phosphofructokinase: hit validation (AID 492961);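 further: luminescence reports ADP formed as PFK phosphorylates fructose-6-phosphate with ATP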
ATP-dependent 6-phosphofructokinase (Trypanosoma brucei brucei), sequence (O15648 whole entry, looked up): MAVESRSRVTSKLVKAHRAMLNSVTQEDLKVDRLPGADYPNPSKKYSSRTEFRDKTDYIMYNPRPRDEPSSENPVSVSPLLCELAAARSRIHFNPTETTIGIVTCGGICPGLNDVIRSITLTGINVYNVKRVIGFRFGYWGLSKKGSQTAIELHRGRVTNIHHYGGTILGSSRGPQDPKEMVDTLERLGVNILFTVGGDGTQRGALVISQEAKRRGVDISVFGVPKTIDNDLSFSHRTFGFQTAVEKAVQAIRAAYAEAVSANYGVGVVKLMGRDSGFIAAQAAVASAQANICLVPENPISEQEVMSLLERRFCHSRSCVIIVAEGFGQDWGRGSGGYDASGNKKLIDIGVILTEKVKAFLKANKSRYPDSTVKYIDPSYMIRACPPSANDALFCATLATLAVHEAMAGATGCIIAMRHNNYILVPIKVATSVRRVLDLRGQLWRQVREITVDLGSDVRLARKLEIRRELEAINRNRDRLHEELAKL
In short: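 PFK 1.25 nM, F6P 0.5 mM, ATP 0.1 mM, MgCl2 5 mM, 0.1 M TEA pH 8.0, Tween20 0.01%, BSA 0.1%; 45 min RT. ADP-Glo two-step detection, luminescence. qHTS titration; curve fitting with curve-class categorization.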

[2] = qHTS profiling for inhibitors of Plasmodium falciparum proliferation (AID 504749); further: nearly all actives have a fitted effect of over 60% in size; further: potency means the concentration at half of the fitted maximal effect; details: P. falciparum in erythrocytes, SYBR Green DNA, 72 h, at 12.8 µM (top of the series)
In short: (§1)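 P. falciparum-infected erythrocytes (0.3% parasitemia, 2.5% hematocrit final) were exposed to compounds for 72 h at 37 C in 5% CO2, then lysed with SYBR Green buffer overnight at room temperature; parasite DNA fluorescence was normalized to artemisinin and DMSO controls.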

[3] = tested on: 3D7; assay: as above; details: P. falciparum in erythrocytes, SYBR Green DNA, 72 h; series mostly up to 28.7 µM
In short: as §1

[4] = tested on: 7G8; assay: as above; details: P. falciparum in erythrocytes, SYBR Green DNA, 72 h; series mostly up to 28.7 µM
In short: as §1

[5] = tested on: CP192; assay: as above; details: P. falciparum in erythrocytes, SYBR Green DNA, 72 h; series mostly up to 28.7 µM
In short: as §1

[6] = tested on: CP201; assay: as above; details: P. falciparum in erythrocytes, SYBR Green DNA, 72 h; series mostly up to 28.7 µM
In short: as §1

[7] = tested on: CP215; assay: as above; details: P. falciparum in erythrocytes, SYBR Green DNA, 72 h; series mostly up to 28.7 µM
In short: as §1

[8] = tested on: CP237; assay: as above; details: P. falciparum in erythrocytes, SYBR Green DNA, 72 h; series mostly up to 28.7 µM
In short: as §1

[9] = tested on: CP262; assay: as above; details: P. falciparum in erythrocytes, SYBR Green DNA, 72 h; series mostly up to 28.7 µM
In short: as §1

[10] = tested on: CP266; assay: as above; details: P. falciparum in erythrocytes, SYBR Green DNA, 72 h; series mostly up to 28.7 µM
In short: as §1

[11] = tested on: CP325; assay: as above; details: P. falciparum in erythrocytes, SYBR Green DNA, 72 h; series mostly up to 28.7 µM
In short: as §1

[12] = tested on: DIV14; assay: as above; details: P. falciparum in erythrocytes, SYBR Green DNA, 72 h; series mostly up to 28.7 µM
In short: as §1

[13] = tested on: DIV17; assay: as above; details: P. falciparum in erythrocytes, SYBR Green DNA, 72 h; series mostly up to 28.7 µM
In short: as §1

[14] = tested on: Dd2; assay: as above; details: P. falciparum in erythrocytes, SYBR Green DNA, 72 h; series mostly up to 28.7 µM
In short: as §1

[15] = tested on: FAB9; assay: as above; details: P. falciparum in erythrocytes, SYBR Green DNA, 72 h; series mostly up to 28.7 µM
In short: as §1

[16] = tested on: GB4; assay: as above; details: P. falciparum in erythrocytes, SYBR Green DNA, 72 h; series mostly up to 28.7 µM
In short: as §1

[17] = tested on: HB3; assay: as above; details: P. falciparum in erythrocytes, SYBR Green DNA, 72 h; series mostly up to 28.7 µM
In short: as §1

[18] = tested on: P94_40; assay: as above; details: P. falciparum in erythrocytes, SYBR Green DNA, 72 h; series mostly up to 28.7 µM
In short: as §1

[19] = tested on: PC49; assay: as above; details: P. falciparum in erythrocytes, SYBR Green DNA, 72 h; series mostly up to 28.7 µM
In short: as §1

[20] = tested on: TAB165; assay: as above; details: P. falciparum in erythrocytes, SYBR Green DNA, 72 h; series mostly up to 28.7 µM
In short: as §1

For `C[C@@H](C(=O)O)c1ccc(-c2ccccc2)c(F)c1`, which outcome [1] is on record?
The outcome was “inactive”.

What about the activity, negative = inhibition ([2]; parasite line A) of the same molecule?
The activity, negative = inhibition was 6.83%.

And the activity, negative = inhibition ([2]; parasite line B)?
The activity, negative = inhibition was 6.59%.

And the Potency [3]?
Its Potency is “inactive”.

What about the Potency [4] of the same molecule?
Its Potency is “inactive”.

What about the Potency [5] of the same molecule?
Its Potency is “inactive”.

And the Potency [6]?
The Potency was “inactive”.

What about the Potency [7] of the same molecule?
The Potency was “inactive”.

What about the Potency [8] of the same molecule?
The Potency was “inactive”.

What about the Potency [9] of the same molecule?
The Potency was “inactive”.

And the Potency [10]?
The Potency was “inactive”.

What about the Potency [11] of the same molecule?
The Potency was “inactive”.

And the Potency [12]?
Its Potency is “inactive”.

And the Potency [13]?
The Potency was “inactive”.

And the Potency [14]?
Its Potency is “inactive”.

And the Potency [15]?
The Potency was “inactive”.

And the Potency [16]?
Its Potency is “inactive”.

And the Potency [17]?
The Potency was “inactive”.

What about the Potency [18] of the same molecule?
The Potency was “inactive”.

What about the Potency [19] of the same molecule?
Its Potency is “inactive”.

What about the Potency [20] of the same molecule?
Its Potency is “inactive”.

For `CCOC(=O)C(CCc1ccccc1)NC1CCc2ccccc2N(CC(=O)O)C1=O` (stereo not given), which outcome [1] is on record?
Its outcome is “inactive”.

And the Potency [3]?
Its Potency is “inactive”.

And the Potency [4]?
Its Potency is 7.94 µM (active).

And the Potency [5]?
The Potency was “inactive”.

And the Potency [6]?
The Potency was “inactive”.

And the Potency [7]?
Its Potency is “inactive”.

What about the Potency [8] of the same molecule?
Its Potency is 10 µM (active).

And the Potency [9]?
Its Potency is “inactive”.

What about the Potency [10] of the same molecule?
The Potency was “inactive”.

What about the Potency [11] of the same molecule?
The Potency was “inactive”.

What about the Potency [12] of the same molecule?
The Potency was 7.57 µM (active).

And the Potency [13]?
Its Potency is 10.7 µM (active).

And the Potency [14]?
The Potency was 11.2 µM (active).

And the Potency [15]?
The Potency was “inactive”.

What about the Potency [16] of the same molecule?
Its Potency is 15.1 µM (active).

What about the Potency [17] of the same molecule?
The Potency was “inactive”.

What about the Potency [18] of the same molecule?
Its Potency is “inactive”.

What about the Potency [19] of the same molecule?
Its Potency is “inactive”.

And the Potency [20]?
The Potency was 11.2 µM (active).
